Data as given in PubChem BioAssay (Tox21).
Where “and” joins values, the source holds several entries; their conditions need not be identical. Equal entries are not always repeated. Results filed as inconclusive are left out. A call without a number means that no potency is given here. Calls of active or inactive are those of the source. Unless noted, the call rests on the fitted dose curve; in most records, active means well fitted curve in the direction sought with a large enough effect in the repeat runs; inconclusive means weak or mixed curves; inactive means no such curve, though single readings can be large; an effect the other way counts as inactive or inconclusive.

Columns and labels:
[1] = qHTS assay to identify small molecule agonists of the vitamin D receptor (VDR) signaling pathway - cell viability counter screen (AID 743224); further: series mostly up to about 63 µM; nearly all actives have a fitted effect of over 50% in size
How it was run: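 Compounds were pin-transferred onto VDR-bla cells plated 4 h earlier; following 16 h incubation at 37C, cell viability was quantified by CellTiter-Glo luminescence after 30 min at room temperature.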

[2] = qHTS assay to identify small molecule antagonists of the vitamin D receptor (VDR) signaling pathway - cell viability counter screen (AID 743225); further: nearly all actives have a fitted effect of over 50% in size
How it was run: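 Luminescent cell viability (CellTiter-Glo) in VDR-bla HEK 293T cells after 16 h compound exposure at 37C in the presence of 3 nM final 1-alpha,25-dihydroxy vitamin D3.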

[3] = qHTS assay to identify small molecule agonists of the NFkB signaling pathway - cell viability counter screen (AID 1159515; calls by dose curve; further: nearly all actives have a fitted effect of over 55% in size; further: potency means the concentration at half of the fitted maximal effect)
How it was run: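 Parallel cytotoxicity counter screen in ME-180 cells carrying an NFkB-response-element beta-lactamase reporter, 2,000 cells/well. Compound exposure lasted 5 hr at 37 C, 5% CO2. Cell viability was quantified by CellTiter-Glo luminescence.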

[4] = qHTS assay to identify small molecule agonists of the endoplasmic reticulum stress response signaling pathway - cell viability counter screen (AID 1159517; calls by dose curve; further: nearly all actives have a fitted effect of over 50% in size; further: potency means the concentration at half of the fitted maximal effect)
How it was run: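 Cytotoxicity of test compounds toward ESRE-bla HeLa cells was assessed after 5 hr exposure. The luminescent CellTiter-Glo signal was measured 30 min after reagent addition.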

[5] = qHTS assay to identify small molecule antagonists of the retinoid-related orphan receptor gamma (ROR-gamma) signaling pathway - cell viability counter screen (AID 1159520); further: nearly all actives have a fitted effect of over 50% in size; further: potency means the concentration at half of the fitted maximal effect
How it was run: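 Tet-on ROR gamma CHO cells (1,000/well) were plated 4 hr, given compounds in DMSO for 2 hr at 37 C, then induced with 1 uM final doxycycline for 16 hr. Viability was read as ATP by CellTiter-Glo luminescence after 30 min.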

[6] = target: Nuclear receptor ROR-gamma (Homo sapiens) (UniProt P51449); assay: qHTS assay to identify small molecule antagonists of the retinoid-related orphan receptor gamma (ROR-gamma) signaling pathway (AID 1159521; further: nearly all actives have a fitted effect of over 50% in size; further: potency means the concentration at half of the fitted maximal effect)
How it was run: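 CHO cells expressing RORγ under a TET-on promoter, luciferase under RORE control. Dox 1 uM final, 16 h; compounds added 2 h prior. Luminescence decrease measured.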

[7] = qHTS assay to identify small molecule agonists of the AP-1 signaling pathway - cell viability counter screen (AID 1159525; calls by dose curve; further: nearly all actives have a fitted effect of over 55% in size; further: potency means the concentration at half of the fitted maximal effect)
How it was run: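 Each titration point was normalised to DMSO and tetra n-octyl ammonium bromide controls. The read was Cell Titer Glo luminescence after 30 min at RT, following 5 h compound exposure of ME-180 AP-1-bla cells at 37 °C.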

[8] = qHTS assay to identify small molecule agonists of the AP-1 signaling pathway (AID 1159526; calls by dose curve)
[9] = target: Retinoic acid receptor RXR-alpha (Homo sapiens) (UniProt P19793); assay: qHTS assay to identify small molecule agonists of the RXR signaling pathway (AID 1159527; calls by dose curve; further: nearly all actives have a fitted effect of over 35% in size)
How it was run: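 Beta-lactamase reporter assay, agonist format. Engineered HEK 293T line, charcoal-stripped FBS at 2%, overnight (16 hr) exposure, fluorescence at 460 and 530 nm after 405 nm excitation.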

[10] = qHTS assay to identify small molecule agonists of the RXR signaling pathway - cell viability counter screen (AID 1159529); further: nearly all actives have a fitted effect of over 50% in size; further: potency means the concentration at half of the fitted maximal effect
How it was run: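 Same-well viability check after the LiveBLAzer FRET read: CellTiter-Glo added, luminescence measured after 30 min at room temperature. Reporter HEK 293T cells had been treated with compounds for 16 hr following a 5 hr preincubation.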

[11] = qHTS assay to identify small molecule antagonists of the retinoid acid receptor (RAR) signaling pathway - cell viability counter screen (AID 1159551); further: nearly all actives have a fitted effect of over 35% in size; further: potency means the concentration at half of the fitted maximal effect
How it was run: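 ATP-based viability, C3RL4 cells, 6 h at 37 C with 1 uM final retinol co-added after compound; luminescence read 30 min post CellTiter-Glo, RT.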

[12] = qHTS assay to identify small molecule antagonists of the retinoic acid receptor (RAR) signaling pathway (AID 1159552; further: nearly all actives have a fitted effect of over 50% in size; further: potency means the concentration at half of the fitted maximal effect)
How it was run: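 Readout: luciferase luminescence, 30 min post-reagent at RT. Setup: C3RL4 RARE reporter cells, compounds plus retinol 1 uM final, 6 hr incubation at 37 C and 5% CO2.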

[13] = qHTS assay to identify small molecule agonists of the retinoic acid receptor (RAR) signaling pathway (AID 1159553)
How it was run: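 Quantitative high-throughput format: the Tox21 10K library was tested on C3RL4 RARE-luciferase cells for 6 hr at 37 C and 5% CO2, with luminescence measured after a 30 min room-temperature reagent step.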

[14] = qHTS assay to identify small molecule antagonists of the estrogen related receptor (ERR) signaling pathway - cell viability counter screen (AID 1224818);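 further: series mostly up to about 46 µM; viability measured after 17.5 h of compound exposure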
How it was run: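 Quantitative high-throughput viability counter screen in ERR cells. Compounds (DMSO) incubated 17.5 h at 37 C; read-out was CellTiter-Fluor fluorescence.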

[15] = qHTS assay to identify small molecule antagonists of the estrogen related receptor (ERR) signaling pathway (AID 1224819)
How it was run: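 ERR reporter cell line (NTP) plated at 2,000 cells/well, settled 6 h at 37C/5% CO2, then exposed to LOPAC compounds for 18 h at 37C. One-Glo luciferase luminescence read after 30 min at room temperature.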

[16] = qHTS assay to identify small molecule agonists of the estrogen related receptor (ERR) signaling pathway (AID 1224820)
How it was run: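 Following a 6 h settling period, 2,000 ERR cells per well receive DMSO-dissolved compounds by pin tool and incubate 18 h at 37 C; agonist activity is scored from One-Glo luminescence read 30 min post-addition.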

[17] = system: estrogen-related receptor alpha (ERRalpha) with PGC-1alpha coactivator, human; assay: qHTS assay to identify small molecule antagonists of the estrogen related receptor signaling pathway with the pleiotropic PPARgamma coactivator (PGC) (AID 1224821; calls by dose curve)
How it was run: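 Screening used NTP's PGC/ERR cells, dosed via pin tool with compound in DMSO alongside positive and negative controls. After 18 h at 37 C, One-Glo reagent sat 30 min at room temperature before luminescence detection.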

[18] = qHTS assay to identify small molecule antagonists of the estrogen related receptor signaling pathway with the pleiotropic PPARgamma coactivator (PGC) cell viability counter screen (AID 1224822; further: series mostly up to about 46 µM)
How it was run: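 Cytotoxicity in the PGC/ERR cell line is assessed with CellTiter-Fluor, read as fluorescence intensity 30 min after reagent addition, following 17.5 h compound treatment at 37 C.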

Retinoic acid receptor RXR-alpha (Homo sapiens), sequence (P19793 whole entry, looked up): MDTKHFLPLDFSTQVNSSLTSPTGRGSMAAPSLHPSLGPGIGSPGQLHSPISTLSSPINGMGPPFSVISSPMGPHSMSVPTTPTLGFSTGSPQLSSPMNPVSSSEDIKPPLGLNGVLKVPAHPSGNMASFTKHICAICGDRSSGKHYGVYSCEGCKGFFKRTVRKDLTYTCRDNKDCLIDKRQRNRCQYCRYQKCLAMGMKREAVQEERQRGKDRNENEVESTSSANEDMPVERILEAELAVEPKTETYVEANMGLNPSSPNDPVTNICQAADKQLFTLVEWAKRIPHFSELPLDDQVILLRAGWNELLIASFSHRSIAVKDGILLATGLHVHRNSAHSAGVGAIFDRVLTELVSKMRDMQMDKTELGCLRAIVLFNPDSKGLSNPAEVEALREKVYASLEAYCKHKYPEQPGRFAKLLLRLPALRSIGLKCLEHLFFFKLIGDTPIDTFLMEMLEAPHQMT

Compound	Potency [1]	Potency [2]	Potency [3]	Potency [4]	Potency [5]	Potency [6]	Potency [7]	Potency [8]	Potency [9]	Potency [10]	Potency [11]	Potency [12]	Potency [13]	outcome [14]	Potency [15]	outcome [16]	outcome [17]	Potency [18]
NS(=O)(=O)O	inactive	inactive	inactive	inactive	inactive	inactive	inactive	inactive	inactive	inactive	inactive	–	–	–	–	–	–	–
OC[C@H]1O[C@H](O[C@]2(CCl)O[C@H](CCl)[C@@H](O)[C@@H]2O)[C@H](O)[C@@H](O)[C@H]1Cl	–	inactive	inactive	inactive	inactive	inactive	inactive	inactive	inactive	inactive	inactive	–	–	–	–	–	–	–
COc1ccc2c(c1)c(CC(=O)O)c(C)n2C(=O)c1ccc(Cl)cc1	inactive	–	inactive	inactive	inactive	–	inactive	inactive	–	inactive	inactive	inactive	inactive	inactive	inactive	inactive	inactive	inactive
CCc1nc(N)nc(N)c1-c1ccc(Cl)cc1	–	–	inactive	inactive	inactive	inactive	inactive	–	inactive	–	inactive	–	–	–	–	–	–	–
O=C1OC2(c3ccccc31)c1cc(Br)c(O)c(Br)c1Oc1c2cc(Br)c(O)c1Br	–	–	inactive	inactive	inactive	inactive	inactive	inactive	–	inactive	inactive	inactive	inactive	–	–	–	–	–
CC(=O)CCC(=O)O	inactive	–	inactive	inactive	inactive	inactive	inactive	inactive	inactive	inactive	inactive	–	–	–	–	–	–	–
CCOc1ccc(NC(C)=O)cc1	inactive	inactive	inactive	inactive	inactive	inactive	inactive	inactive	inactive	inactive	inactive	–	–	–	–	–	–	–
CCCCNC(=O)NS(=O)(=O)c1ccc(C)cc1	–	–	inactive	inactive	inactive	inactive	inactive	inactive	inactive	inactive	inactive	–	–	inactive	inactive	inactive	inactive	inactive
CC(C)NCC(O)c1ccc(O)c(O)c1 (centres undefined)	–	inactive	inactive	inactive	inactive	inactive	inactive	inactive	inactive	inactive	inactive	–	–	inactive	inactive	–	inactive	inactive
O=C(O)c1ccccc1	inactive	inactive	inactive	inactive	inactive	inactive	inactive	inactive	inactive	inactive	inactive	–	–	–	–	–	–	–
CC(O)(P(=O)(O)O)P(=O)(O)O	inactive	–	inactive	inactive	inactive	–	inactive	inactive	inactive	inactive	inactive	–	–	–	–	–	–	–
CC(=O)CC(c1ccccc1)c1c(O)c2ccccc2oc1=O (centres undefined)	inactive	–	inactive	inactive	inactive	inactive	inactive	inactive	–	inactive	inactive	–	–	–	–	–	–	–
CCCCCCCCCCCCCCCC[N+](C)(C)Cc1ccccc1	–	–	56.7 µM (active) and 49.8 µM (active) and 21.3 µM (active)	25.3 µM (active) and 39.6 µM (active)	70.8 µM (active) and 55.5 µM (active) and 29.8 µM (active)	56.2 µM (active) and 27.8 µM (active) and 13.3 µM (active)	40.1 µM (active) and 49.8 µM (active) and 23.9 µM (active)	–	–	17.9 µM (active) and 14 µM (active) and 4.25 µM (active)	79.4 µM (active) and 62.2 µM (active) and 29.8 µM (active)	56.2 µM (active) and 27.8 µM (active) and 23.7 µM (active)	–	–	–	–	–	–
